# Arbovirus anti = antivirals against arbovirus infection; inhibition, % at 10 µM; arbovirus infection cell-based antiviral screen; AID 1251; 0.37% of 200,000 active; in the data active = inhibition above about 30%
# S1P3 antag = blocks the human S1P3 receptor; 0.27% of 170,000 active; inhibition, % at 4.98 µM; Q99500; CHO S1P3 NFAT-BLA reporter, FRET fluorescence, antagonist mode; AID 485;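 active = inhibition above the plate cutoff, the mean inhibition of test wells on that plate plus 3 SD, cut at about 28% in these data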;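 also: cells challenged with S1P at its EC80 of 0.8 µM; blue over green emission ratio from cleaved BLA substrate after 4 h stimulation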
# S1P4 agonist = human S1P4 receptor agonism | O95977 | S1P4-expressing cell line, agonist reporter assay | activation, % at 4.98 µM | 0.35% of 220,000 active; in the data active = activation above about 11%
# DTT redox prof = compounds producing H2O2 with reducing agent – biochemical, NIH compound library profiling, artefact control for MLSCN library redox annotation, primary screen. 0.03% of 200,000 active. activation, % at 10 µM. AID 878. DTT-dependent redox cycling H2O2, phenol red/HRP absorbance; 100% = 100 µM peroxide control, 0% = buffer;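 active = activation of at least 50% relative to the plate's high and low controls in the primary single-dose screen; inactive = activation below 50%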;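 also: compound incubated with DTT at 0.8 mM final as the reducing agent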
# p97 inhibitor = human p97 ATPase inhibition | inhibition, % at 8 µM | recombinant p97 ATPase, Kinase-Glo ATP luminescence, 3 h | AID 1481 | 0.42% of 220,000 active; in the data active = inhibition above about 15%
# Target sequence (P55072 whole entry, looked up): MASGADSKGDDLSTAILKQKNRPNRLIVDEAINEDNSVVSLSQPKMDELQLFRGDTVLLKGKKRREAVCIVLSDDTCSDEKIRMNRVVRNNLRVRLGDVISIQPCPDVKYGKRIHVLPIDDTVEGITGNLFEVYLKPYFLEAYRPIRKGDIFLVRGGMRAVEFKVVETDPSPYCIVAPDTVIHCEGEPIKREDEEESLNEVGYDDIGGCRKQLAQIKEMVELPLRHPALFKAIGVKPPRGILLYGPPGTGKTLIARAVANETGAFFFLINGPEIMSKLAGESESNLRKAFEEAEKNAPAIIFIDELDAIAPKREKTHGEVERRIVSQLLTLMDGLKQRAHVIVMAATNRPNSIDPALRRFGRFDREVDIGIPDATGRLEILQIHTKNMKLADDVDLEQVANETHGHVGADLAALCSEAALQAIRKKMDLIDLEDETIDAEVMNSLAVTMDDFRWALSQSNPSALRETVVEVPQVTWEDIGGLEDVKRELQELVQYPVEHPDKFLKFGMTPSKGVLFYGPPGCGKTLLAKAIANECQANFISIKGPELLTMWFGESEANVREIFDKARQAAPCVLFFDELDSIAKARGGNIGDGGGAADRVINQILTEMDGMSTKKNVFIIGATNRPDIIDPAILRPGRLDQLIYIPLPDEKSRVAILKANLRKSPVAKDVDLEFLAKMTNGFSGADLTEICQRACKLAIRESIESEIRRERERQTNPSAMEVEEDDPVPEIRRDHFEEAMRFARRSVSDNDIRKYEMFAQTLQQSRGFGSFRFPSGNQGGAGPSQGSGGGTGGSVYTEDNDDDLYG
# S1P4 antag = human S1P4 receptor antagonism. S1P4-expressing cells, antagonist mode, reporter read-out. 0.26% of 220,000 active. O95977. inhibition, % at 4.98 µM. AID 1510; in the data active = inhibition above about 29%
# p97 inh conf = human p97 ATPase inhibition, confirmation; shares compounds with p97 inhibitor; recombinant p97 ATPase, Kinase-Glo ATP luminescence; inhibition, % at 8 µM; 44% of 760 active;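 active = percent inhibition of p97 ATPase above a set limit, the primary screen's mean plus 3 SD, cut at about 15% in these data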
# S1P4 agonist cf = human S1P4 agonism, confirmation | shares compounds with S1P4 agonist | S1P4 agonist cell-based reporter assay | activation, % at 4.98 µM | 7% of 740 active; in the data active = activation above about 12%
# S1P1 agonist = counter-screen for S1P4 agonists: agonists of human S1P1; activation, % at 4.98 µM; shares compounds with S1P4 agonist; S1P1 agonist cell-based assay, activation; 4% of 740 active; in the data active = activation above about 21%
# S1P4 antag conf = human S1P4 antagonism, confirmation | shares compounds with S1P4 antag | S1P4-expressing cell line, antagonist mode, reporter read-out | inhibition, % at 4.98 µM | 71% of 520 active | AID 1524; in the data active = inhibition above about 30%
# S1P1 antagonist = counter-screen for S1P4 antagonists: antagonists of human S1P1. shares compounds with S1P4 antag. cell-based S1P1 antagonist counterscreen, inhibition. inhibition, % at 4.98 µM. 37% of 520 active. AID 1564; in the data active = inhibition above about 40%;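 also: receptor stimulated with S1P near its EC80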
# A number is an active result; . = inactive; / = not tested or not shown; ! = a repeat was not active. Shown are actives, neighbours in structure and some others; about 1.6% of the full set was active somewhere.
SMILES,Arbovirus anti,S1P3 antag,S1P4 agonist,DTT redox prof,p97 inhibitor,S1P4 antag,p97 inh conf,others
Cc1ccc(S(=O)c2ccc(NC(=O)C3CC3)cc2C#N)cc1 (stereo unspecified),.,.,.,.,16.9,.,.,
CCC(=O)NC1=C(NC(C)c2ccccc2)C(=O)c2ccccc2C1=O (stereo unspecified),.,/,.,.,.,.,/,
Cc1[nH][nH]c(=O)c1C(c1c(C)[nH][nH]c1=O)c1cn(Cc2ccc(Cl)c(Cl)c2)c2ccccc12,.,.,.,.,42,.,.,
Cc1ccc(-c2cc3cccc[n+]3cc2-c2ccc(C)cc2)cc1,.,.,.,.,.,.,/,
CCC(NC(=O)NCc1ccccc1)(C(F)(F)F)C(F)(F)F,.,.,.,.,.,.,/,
O=C(O)Cn1c(SCCOc2ccccc2)nc2ccccc21,.,.,59,.,.,.,/,S1P4 agonist cf=.;S1P1 agonist=.
O=C(Cc1nc2ccccc2[nH]1)N/N=C/c1ccccc1,.,.,.,.,.,.,/,
COCCCNC(=O)c1cccn2c(=O)c3cc4ccccc4cc3nc12,.,/,.,.,15,.,.,
COc1cccc(CNCCO)c1OCc1ccccc1Cl,.,.,.,.,.,.,/,
Cc1cccc(OCCC(=O)Nc2ccc(C)c(S(=O)(=O)N3CCCCC3)c2)c1,.,.,.,.,.,.,/,
COc1ccc2cc(C(N)=O)c(=Nc3ccc(C)cc3)oc2c1,.,.,.,.,.,.,/,
Cc1cc(C(=O)NCc2cccnc2)no1,.,.,11,.,.,.,/,S1P4 agonist cf=.;S1P1 agonist=.
CC1CCCC(NC(=O)CSc2ccc(F)cc2)C1C (stereo unspecified),.,.,.,.,.,.,/,
Brc1ccc2[nH]c3nc(SCCN4CCOCC4)nnc3c2c1,.,.,.,.,17!,.,.,
COc1ccc(/C=N/NC(=O)Cn2ccnc2C)cc1OC,/,.,.,/,17.7,.,.,
CCS(=O)(=O)Nc1c(C(=O)O)[nH]c2ccccc12,.,.,.,.,20,.,.,
CCCCOc1ccccc1C1C(C(=O)OC)=CN(CC)C=C1C(=O)OC,.,.,11.6,.,.,.,/,S1P4 agonist cf=.;S1P1 agonist=.
CC1(C)OC(=O)C(=Cc2ccc(-c3ccc(Cl)c(C(=O)O)c3)o2)C(=O)O1,.,.,.,.,.,.,/,
Cc1onc(-c2ccccc2)c1NC(=O)N(Cc1ccccc1)C(C)C,/,.,.,/,.,.,/,
O=C(COC(=O)c1cnccn1)c1cccc([N+](=O)[O-])c1,/,.,.,/,.,.,/,
O=C(CNc1cccc(C(F)(F)F)c1)N/N=C/C1CCCCC1,.,.,.,.,.,.,/,
O=C1c2cccc3cc([N+](=O)[O-])cc(c23)C(=O)N1CCN1CCCC1,/,.,24,/,.,.,/,S1P4 agonist cf=23;S1P1 agonist=92
O=C1c2ccccc2N2C(=O)c3ccccc3C2N1Cc1ccccc1 (stereo unspecified),/,.,.,/,.,.,/,
COCCCNC(=O)c1ccc(Cn2c(=O)[nH]c3ccccc3c2=O)cc1,.,.,12,.,.,.,/,S1P4 agonist cf=.;S1P1 agonist=.
CCOC(=O)c1c(-n2c(C)cc(C=O)c2C)sc2c1CCCC2,.,/,16,.,.,.,/,S1P4 agonist cf=21;S1P1 agonist=.
COc1ccc(-c2ccc(C(=O)O)o2)c([N+](=O)[O-])c1,.,.,.,.,.,.,/,
Nc1ccc2nc(CN3CCOCC3)[nH]c2c1,.,/,.,.,.,.,/,

# Source: PubChem
